This is a sample that favours compounds with a hit; in the whole collection about 0.8% have one here.
PI4K2A block – blocks human PI4K2A kinase activity | purified PI4K2A, ADP-Glo luminescence, 1 h; stronger effect = lower value | activity change, negative = inhibition, % at 76.9 µM | AID 1346378 | actives 0.13% (n = 420,000); in the data active = activity change below about -50%; inconclusive = mostly about -30% to -49%;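 also: -100% = wells without enzyme as full effect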
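PI4K2A activity was measured by ADP-Glo luminescence: enzyme (4 ug/mL stock) and phosphatidylinositol (1.2 mM stock) in Tris pH 7.5/MgCl2/EGTA/Triton X-100 buffer were reacted with ATP (300 microM stock) for one hour at ambient temperature.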
TDP1 inh – TDP1 (human) enzyme inhibition; Potency, µM (highest dose often 130 µM), for inactives: at the highest dose activity change, negative = inhibition, actives largely listed as inhibitors; actives 0.28% (n = 350,000); Q9NUW8; recombinant TDP1, AlphaScreen DNA substrate cleavage; also: potency is read from the fitted curve at half-maximal effect; % is scaled to controls: 0 for no effect and ±100 for the full control effect; nearly all actives have a fitted effect of over 40% in size
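Recombinant human Tdp1 (E. coli-expressed, 1 nM final) preincubated with compounds 15 min at room temperature, then 5'-biotin/3'-phosphotyrosine-FITC DNA substrate (15 nM final) added for 5 min. AlphaScreen beads (10 ug/ml final) added 10 min; cleavage lowers signal.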
APEX1 inh – APE1 (human) endonuclease inhibition; P27695; recombinant APE1, TAMRA/BHQ-2 abasic DNA cleavage fluorescence; Potency, µM (top dose mostly 65.8 µM), without a hit: at the top dose activity change, negative = inhibition, most hits filed as inhibitors; actives 0.35% (n = 350,000); AID 2517;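 also: potency is read from the fitted curve at half-maximal effect; plate controls were vehicle for no effect and reference inhibitor for full effect; nearly all actives have a fitted effect of over 55% in size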
Target sequence (P27695 whole entry, looked up): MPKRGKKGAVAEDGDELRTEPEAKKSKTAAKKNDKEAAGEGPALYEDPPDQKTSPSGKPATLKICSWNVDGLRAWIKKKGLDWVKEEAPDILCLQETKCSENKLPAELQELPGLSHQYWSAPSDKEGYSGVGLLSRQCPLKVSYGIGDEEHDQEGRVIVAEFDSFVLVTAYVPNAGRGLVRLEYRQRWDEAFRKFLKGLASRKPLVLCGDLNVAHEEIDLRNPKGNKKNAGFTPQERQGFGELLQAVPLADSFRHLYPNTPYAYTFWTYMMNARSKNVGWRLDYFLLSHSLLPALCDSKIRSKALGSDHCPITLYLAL
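0.75 nM APE1 + cpd, 15 min RT; start w/ 50 nM TAMRA/BHQ-2 THF-abasic dsDNA; kinetic fluor 525/598 nm ×3 reads @60 s; Δ(read3−read1); normalized to DMSO and NSC13755 control wells.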
FEN1 inh – inhibitors of human flap endonuclease 1 | P39748 | Recombinant FEN1 flap cleavage, fluorescence, 15 min | Potency, µM (top dose mostly 114 µM), without a hit: at the top dose activity change, negative = inhibition, usual class: inhibitors | actives 0.35% (n = 390,000); also: potency is read from the fitted curve at half-maximal effect; % is scaled to controls: 0 for no effect and ±100 for the full control effect; nearly all actives have a fitted effect of over 65% in size
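Recombinant FEN1 (10 nM) was preincubated with pin-transferred compounds for 15 min at room temperature, then flap DNA substrate (50 nM final) was added. Plates were read at 0 and 15 min, and normalized concentration–response data were fitted to a four-parameter Hill equation.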
Tb PGK inh – inhibitors of T. brucei phosphoglycerate kinase; PGK/GAPDH coupled, Kinase-Glo luminescence, 60 min; Potency, µM (top dose mostly 57.5 µM), for the others: at the top dose activity change, negative = inhibition, actives largely listed as inhibitors; actives 0.043% (n = 380,000); also: potency is read from the fitted curve at half-maximal effect; % is scaled to controls: 0 for no effect and ±100 for the full control effect; nearly all actives have a fitted effect of over 60% in size
Target sequence (P07378 whole entry, looked up): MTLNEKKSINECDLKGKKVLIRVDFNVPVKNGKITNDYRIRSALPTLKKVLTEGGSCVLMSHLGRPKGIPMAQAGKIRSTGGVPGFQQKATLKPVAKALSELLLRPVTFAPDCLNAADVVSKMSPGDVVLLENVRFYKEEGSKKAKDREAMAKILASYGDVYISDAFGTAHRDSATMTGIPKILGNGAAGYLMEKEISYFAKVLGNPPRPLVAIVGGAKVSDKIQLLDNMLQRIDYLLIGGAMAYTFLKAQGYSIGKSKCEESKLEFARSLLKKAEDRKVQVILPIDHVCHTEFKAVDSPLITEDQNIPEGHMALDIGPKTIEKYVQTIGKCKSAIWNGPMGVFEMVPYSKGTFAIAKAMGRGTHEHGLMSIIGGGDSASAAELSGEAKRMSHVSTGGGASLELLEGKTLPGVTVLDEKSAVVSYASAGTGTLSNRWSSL
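Recombinant glycosomal PGK reaction used 1,3-bisphosphoglycerate generated in-well by GAPDH (100nM final) in 100mM TEA pH 7.6, 5mM MgCl2, 0.01% Tween-20. After 60 minutes at room temperature, ATP was read by Kinase-Glo Plus luminescence end-point.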
Tb PFK inh-1 – inhibitors of T. brucei phosphofructokinase; actives 0.17% (n = 330,000); T. brucei PFK, ADP-Glo luminescence; Potency, µM (highest dose often 57.5 µM), for inactives: at the highest dose activity, negative = inhibition, hits mostly inhibitors; O15648; AID 485367;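 also: potency is read from the fitted curve at half-maximal effect; 0% = uninhibited 1x PFK enzyme wells and -100% = no-enzyme wells; nearly all actives have a fitted effect of over 60% in size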
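PFK 1.25 nM, F6P 0.5 mM, ATP 0.1 mM, 0.1 M TEA pH 8.0, 5 mM MgCl2, 0.01% Tween20, 0.1% BSA; 45 min RT. ADP-Glo readout. qHTS titration up to 57 uM; curves fitted, compounds curve-classed.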
TbPFK ATP – Tb phosphofructokinase inhibition, orthogonal luminescence. Tb PFK enzyme, ATP depletion, Kinase-Glo Plus luminescence. shares compounds with Tb PFK inh-1. actives 47% (n = 1,100). AID 504636. Potency, µM (doses to about 57.5 µM), without a hit: top-dose inhibition; calls by dose curve; also: potency is read from the fitted curve at half-maximal effect; nearly all actives have a fitted effect of over 60% in size
Tb PFK inh-2 – validation of T. brucei phosphofructokinase inhibitors; Potency, µM (series often up to 57.5 µM), without a hit: at the highest dose activity change, negative = inhibition, most hits filed as inhibitors; shares compounds with Tb PFK inh-1; purified T. brucei PFK, ADP-Glo luminescence, 45 min; actives 41% (n = 1,100);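 also: potency is read from the fitted curve at half-maximal effect; plate controls were full PFK enzyme control for no effect and no enzyme control for full effect; nearly all actives have a fitted effect of over 60% in size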
Numbers without * were called inactive; i = inactive; ? = inconclusive; nt = no result given; [ ] = another dose, or the depositor's remark. Unless noted, calls follow the shape of the dose curve; as a rule, active = well fitted curve in the direction sought with a large enough effect; inconclusive = small, poorly fitted or top-dose-only effect, or another doubt; inactive = no such curve, though single readings can be large; an effect the other way counts as inactive or inconclusive.

SMILES | PI4K2A block | TDP1 inh | APEX1 inh | FEN1 inh | Tb PGK inh | Tb PFK inh-1 | TbPFK ATP | Tb PFK inh-2
CCN1CCN(C(=S)c2ccc(OC)cc2)CC1 | -4 | 5% | 19% | 2% | -10% | ? | 27µM* | 34µM*
COc1ccc(CN2C(=O)c3cccnc3C2O)cc1 (configuration not stated) | 1 | -9% | -2% | -6% | ? | 27µM* | ? | ?
O=C(CSc1ccccc1)Nc1ccc(S(=O)(=O)Nc2ncccn2)cc1 | -3 | 2% | -11% | -2% | -1% | ? | ? | -13%
NC1CCc2cc(O)c(O)cc2C1 (configuration not stated) | -1 | 12% | 8% | 0% | -8% | 6.7µM* | 2.7µM* | 2.7µM*
O=C(O)/C=C\C(=O)Nc1ccc(N2CCN(c3ccc(Cl)c(Cl)c3)CC2)cc1 | -6 | 6% | -5% | -11% | -22% | ? | 5.4µM* | 11µM*
COc1ccc2c(c1OC)CN(C)CCc1cc3c(cc1C(=O)C2)OCO3 | 5 | -1% | 1% | 1% | 2% | 1% | nt | nt
O=c1[nH]c(=O)n(Cc2ccco2)c(O)c1C=NCc1cccs1 | 5 | -8% | 2% | -13% | -9% | nt | nt | nt
COc1ccc(Nc2nc(C)cc(=O)[nH]2)cc1 | -3 | -2% | -4% | -10% | -7% | 12µM* | 13µM* | 24µM*
N#Cc1sc(NCc2cccc(Cl)c2)nc1Cl | 3 | nt | 12% | ? | 1% | ? | 19µM* | 30µM*
OCCOc1ccccc1 | -1 | 5% | 26% | 24% | 2% | -1% | nt | nt
O=C1CCC/C(=N/NC(=O)c2cc(NS(=O)(=O)c3cccs3)cc(NS(=O)(=O)c3cccs3)c2)C1 | -9 | nt | -4% | 3% | -16% | ? | 21µM* | ?
c1cncc(CNC2CCCCC2)c1 | 3 | 7% | 41% | 10% | -4% | 2% | nt | nt
ON=C1c2ccccc2-c2ccccc21 | 5 | nt | -2% | 2% | i | ? | 7% | 6%
S=P(c1ccccc1)(c1ccccc1)c1c[nH]c2ccccc12 | nt | 0% | nt | nt | nt | nt | nt | nt
O=C(CSc1n[nH]c(=O)n1C1CC1)Nc1ccc(F)c(Cl)c1 | -4 | 1% | 4% | -11% | 5% | ? | ? | ?
COC(=O)c1cccc(NC(=O)N2C[C@H]3C[C@@H](C2)c2cccc(=O)n2C3)c1 | -3 | nt | -3% | 21% | 7% | 4% | nt | nt
CC[C@H](C)[C@H](NC(=O)[C@H](CO)NC(=O)[C@H](CC(N)=O)NC(=O)[C@H](CC(C)C)NC(=O)[C@H](Cc1ccc(O)cc1)NC(=O)[C@H](CCCCN)NC(=O)[C@H](CCCCN)NC(=O)[C@@H](NC(=O)[C@H](C)NC(=O)[C@H](CCSC)NC(=O)[C@H](CCC(N)=O)NC(=O)[C@H](CCCCN)NC(=O)[C@H](CCCNC(=N)N)NC(=O)[C@H](CC(C)C)NC(=O)[C@H](CCCNC(=N)N)NC(=O)[C@@H](NC(=O)[C@H](Cc1ccc(O)cc1)NC(=O)[C@H](CC(N)=O)NC(=O)[C@H](CC(=O)O)NC(=O)[C@@H](NC(=O)[C@H](Cc1ccccc1)NC(=O)[C@@H](NC(=O)[C@H](C)NC(=O)[C@H](CC(=O)O)NC(=O)[C@H](CO)NC(=O)[C@@H](N)Cc1cnc[nH]1)C(C)C)[C@@H](C)O)[C@@H](C)O)C(C)C)C(=O)N[C@@H](CC(C)C)C(=O)N[C@@H](CC(N)=O)C(N)=O | nt | 15% | 14% | nt | nt | nt | nt | nt
Clc1ccc(C(c2ccc(Cl)cc2)C(Cl)Cl)cc1 | nt | nt | 2% | nt | nt | nt | nt | nt
O=C(O)CC1S/C(=N/N=C/C=C/c2ccccc2[N+](=O)[O-])NC1=O (configuration not stated) | -3 | 3% | 3% | 6% | -8% | ? | -33% | ?
Cc1cccc(C(=O)Nc2ccc3c(c2)C(=O)NC3=O)c1 | -6 | nt | -40% | 2% | -3% | ? | ? | 30µM*
COc1cccc(OCCc2c(C)n[nH]c2C)c1 | 2 | 4% | -4% | -7% | -2% | 27µM* | ? | ?
CCOC(=O)c1c(NC(=O)C2C3C=CC(C3)C2(C)C(=O)O)sc2c1CCCC2 (configuration not stated) | -2 | ? | ? | -10% | ? | ? | ? | 27µM*
O=c1cc(/N=C/c2coc3c(ccc4ccccc43)c2=O)[nH]c(=S)[nH]1 | -8 | 6% | 1% | -32% | -2% | ? | -27% | ?
CN1CC=C2C(C#N)=C(N)C(C#N)(C#N)C(c3ccncc3)C2C1 (configuration not stated) | -7 | 2% | 4% | -2% | -3% | -4% | nt | nt
CN1CC[C@@]2(c3cccc(O)c3)Cc3nc4ccccc4cc3C[C@H]2C1 | nt | 7% | -5% | nt | nt | nt | nt | nt
SMILES | PI4K2A block | TDP1 inh | APEX1 inh | FEN1 inh | Tb PGK inh | Tb PFK inh-1 | TbPFK ATP | Tb PFK inh-2
COc1cc(CC(C)N)cc2c1OCO2 (configuration not stated) | i | nt | nt | nt | nt | nt | nt | nt
CC1=C(C(=O)O)N2C(=O)[C@@H](NC(=O)CCCC(=O)O)[C@H]2SC1 | -1 | -4% | -1% | 2% | -3% | -4% | nt | nt
COc1ccccc1/C=C1\SC(=S)N(NS(=O)(=O)c2ccccc2)C1=O | -6 | nt | 71% | -16% | 3% | ? | -27% | ?
COc1ccc(OC)c2c1C(=O)C(Cl)=C(Cl)C2=O | -5 | nt | 11% | ? | i | 1.2µM* | 0.34µM* | 0.67µM*
COC(=O)Nc1nc2ccccc2[nH]1 | 2 | 14% | 2% | -2% | 0% | nt | nt | nt
CC1COC2=C1C(=O)C(=O)c1c2ccc2c1CCCC2(C)C (configuration not stated) | nt | 20% | ? | nt | nt | nt | nt | nt
CCOC(=O)COc1ccc2c(c1)c(C(C)=O)c(C)n2Cc1ccccc1 | -1 | 2% | -2% | -8% | -9% | -5% | nt | nt
O=C1CC2OCC=C3CN4CCC56c7ccccc7N1C5C2C3CC46 (configuration not stated) | nt | 11% | -3% | nt | nt | nt | nt | nt
NC(N)=NS(=O)(=O)c1ccc(NC(=S)NC(=O)Cc2ccc(Cl)cc2)cc1 | 1 | nt | -13% | 19% | -3% | ? | 27µM* | 30µM*
CC[C@]1(O)CC[C@H]2[C@@H]3CCC4=CCCC[C@@H]4[C@H]3CC[C@@]21C | 2 | nt | nt | nt | nt | nt | nt | nt
CC[n+]1c(C)sc2cc(C)ccc21 | -2 | -2% | 7% | 6% | -8% | ? | -6% | -1%

Screening results (PubChem)
